A number with no mark means an inactive call. The rule behind the calls is not given here.
The compounds below were run against 5-HT1A receptor (human, UniProt P08908) (assay: primary screen, binary call; higher = more effect of the substance). Conditions: 10 µM.
Parameters: hit call from the mean of at least two separate experiments
Experimental: GPCR radioligand binding assays were performed in HEK293 cells with stable expression of human 5-HT1A, 5-HT6, and 5-HT7b receptors (prepared with the use of Lipofectamine 2000). Non-specific binding was defined with 10 µM of 5-HT in 5-HT1AR and 5-HT7R binding experiments, whereas 10 µM of mianserin was used in 5-HT6R assays, respectively. Each compound was tested at 10 µM concentration. Results were expressed as means of at least two separate experiments.

Chain of 5-HT1A receptor (P08908 whole entry, looked up): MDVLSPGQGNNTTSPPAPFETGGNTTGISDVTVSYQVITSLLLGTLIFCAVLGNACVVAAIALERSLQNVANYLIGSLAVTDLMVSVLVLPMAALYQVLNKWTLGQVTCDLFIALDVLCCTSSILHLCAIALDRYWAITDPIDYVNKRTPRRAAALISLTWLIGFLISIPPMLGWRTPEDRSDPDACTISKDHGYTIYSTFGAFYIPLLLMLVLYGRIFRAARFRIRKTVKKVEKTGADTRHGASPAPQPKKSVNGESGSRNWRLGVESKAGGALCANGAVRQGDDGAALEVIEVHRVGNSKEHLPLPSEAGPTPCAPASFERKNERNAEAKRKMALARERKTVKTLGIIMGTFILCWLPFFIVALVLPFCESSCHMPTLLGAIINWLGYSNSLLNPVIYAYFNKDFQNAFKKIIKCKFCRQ

Row | SMILES | 5-HT1
1 | O=C1NC(=O)C2(CCc3ccccc32)N1 (stereo not shown) | 0
2 | CC1C(=O)NC(=O)N1c1ccc(Cl)cc1 (stereo not shown) | 0
3 | CC(CN)N1CCc2sccc2C1 (stereo not shown) | 0
4 | COc1ccccc1C1CCNCC1 | 1 (active)
5 | O=C1CCCc2occc21 | 0
6 | Cn1c(N)nc2ccccc21 | 0
7 | CC(=O)c1sc(-c2ccc(O)cc2)nc1C | 0
8 | Cc1nccn1Cc1cccc(C#N)c1 | 0
9 | O=c1ccc2c([nH]1)CCCC2 | 0
10 | CS(=O)(=O)c1ccc(OC(F)(F)F)cc1 | 0
11 | CCc1ccc(NC2=NCCCS2)cc1 | 0
12 | COc1ccccc1N1CCNCC1 | 1 (active)
13 | Oc1nnc(-c2ccccc2)o1 | 0
14 | O=C1CCN(c2ccncc2)CC1 | 0
15 | Nc1ccc(-c2ccccc2)cc1C(=O)O | 0
16 | O=C(CN1CCCC1)c1ccccc1Cl | 1 (active)
17 | Cn1nc(C(F)(F)F)cc1O | 0
18 | Cc1ccc(CCNc2ccccc2)cn1 | 0
19 | Cc1cc(C)c2c(=O)[nH]n(C)c2n1 | 0
20 | Oc1ccccc1N1CCCCC1 | 0

Row | SMILES | 5-HT1
21 | Brc1ccc(-c2ccon2)cc1 | 0
22 | Nc1ccc(SC(F)F)cc1 | 0
23 | O=C1CC(CSc2ccc(Cl)cc2)=NN1 | 0
24 | c1ccc2c(N3CCNCC3)ccnc2c1 | 1 (active)
25 | Cc1cc(-c2ccccc2)n[nH]1 | 0
26 | NC(=O)N1CCC(C(=O)O)CC1 | 0
27 | CS(=O)(=O)Nc1ccc(C(=O)O)cc1 | 0
28 | NCC1(c2ccccc2)CCOCC1 | 0
29 | N#Cc1ccc2ncsc2c1 | 0
30 | O=C1CCC(=O)N(c2ccccc2)N1 | 0
31 | N[C@H]1c2ccccc2C[C@H]1CO | 0
32 | O=C(O)c1cnc(-c2ccccc2)s1 | 0
33 | O=C1CNCCN1c1ccccc1 | 0
34 | O=C1CSC(Nc2ccc(F)cc2)=N1 | 0
35 | Cc1ccc(C)n1Cc1ccccc1Cl | 0
36 | CC(=O)c1ccc2c(c1)CCCN2 | 0
37 | O=c1[nH]ncc2c1oc1ccccc12 | 0
38 | COc1ccc(C2=CCNCC2)cc1 | 0
39 | Cc1nc(-c2ccccc2)cs1 | 0
40 | CN1CC(=O)NC1=O | 0
